Results filed as inconclusive are left out. Some structures have more than one record in an assay (separate samples or runs), and their calls can disagree. Activity calls are given as the source filed them. The calls were made as follows, unless noted: active = hit-call score of the fitted dose curve at least 0.9, where 1 is the maximum; inconclusive = response in the unintended direction; inactive = score below 0.9.
How the values were obtained:
[1] = molecular target: zebrafish Thyroid Hormone Receptor alpha (TRa), thraa (gene 30670) (UniProt Q98867); test: ATG_zfTRa_XSP2: Attagene TRANS-FACTORIAL Multi-Species (XSP1) HepG2 Assay for zebrafish Thyroid Hormone Receptor alpha (TRa) (AID 2283832);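 also: actives raise zebrafish TRa-Gal4 reporter transcript above DMSO baseline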
zebrafish Thyroid Hormone Receptor alpha (TRa), thraa (gene 30670), sequence (Q98867 whole entry, looked up, the tested form may be a part): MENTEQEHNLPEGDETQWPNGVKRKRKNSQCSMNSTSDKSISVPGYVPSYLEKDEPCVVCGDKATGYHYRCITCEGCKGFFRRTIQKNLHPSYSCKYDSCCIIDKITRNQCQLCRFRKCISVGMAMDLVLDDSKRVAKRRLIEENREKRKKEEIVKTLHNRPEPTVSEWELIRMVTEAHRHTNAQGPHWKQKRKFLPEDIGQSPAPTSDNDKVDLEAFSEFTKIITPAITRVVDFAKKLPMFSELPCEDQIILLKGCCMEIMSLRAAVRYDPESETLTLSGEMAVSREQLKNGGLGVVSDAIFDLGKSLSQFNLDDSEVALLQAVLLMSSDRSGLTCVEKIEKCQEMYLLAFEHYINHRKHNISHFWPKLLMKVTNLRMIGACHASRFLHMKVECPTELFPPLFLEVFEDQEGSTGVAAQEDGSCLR
In short: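 HepG2 cells transiently transfected with multiplexed GAL4-UAS reporter units expressing chimeric NR-Gal4 proteins; 24 h after dosing, reporter mRNA measured by RT-PCR, FAM labelling, HpaI digestion and capillary electrophoresis; gain of signal versus DMSO baseline.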

[2] = tested on: zebrafish Peroxisome Proliferator-activated Receptor gamma (PPARg), gene 557037; test: ATG_zfPPARg_XSP2: Attagene TRANS-FACTORIAL Multi-Species (XSP2) HepG2 Assay for zebrafish Peroxisome Proliferator-activated Receptor gamma (PPARg) (AID 2283833);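 also: actives increase reporter signal over DMSO so AC50 reflects activation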
In short: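 HepG2, transient MRTU transfection, 24 h compound; zfPPARg-GAL4 reporter mRNA by RT-PCR + capillary electrophoresis; gain-of-signal vs DMSO.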

[3] = tested on: turtle Thyroid Hormone Receptor, alpha (TRa), gene 101949057; test: ATG_trTRa_XSP2: Attagene TRANS-FACTORIAL Multi-Species (XSP1) HepG2 Assay for turtle Thyroid Hormone Receptor, alpha (TRa) (AID 2283834);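 also: hits raise reporter mRNA over the DMSO baseline so AC50 marks activators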
In short: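 Multiplexed TRANS reporter assay; HepG2 carrying NR-Gal4 constructs treated 24 h. mRNA of the GAL4-UAS reporter quantified via labelled RT-PCR fragments on a genetic analyzer, vs DMSO negative control.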

[4] = ATG_M_61_XSP2: Attagene TRANS-FACTORIAL Multi-Species (XSP2) HepG2 Assay for M61 Transcription Factor (Internal Marker) (AID 2283835; active = hit-call score of the fitted dose curve at least 0.9, where 1 is the maximum; inactive = score below 0.9;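 also: reporter mRNA of an internal background marker read by RT-PCR and capillary electrophoresis; active means a rise in signal above the DMSO baseline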)
In short: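 First, HepG2 cells are transfected with reporter units under GAL4-UAS control. Next, chemicals are applied for 24 h. Then total RNA is reverse-transcribed, amplified, fluorescently labelled and sized by capillary electrophoresis, with gain of signal scored against DMSO.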

[5] = molecular target: zebrafish Thyroid Hormone Receptor beta (TRb), thrb (gene 30607) (UniProt Q9PVE4); test: ATG_zfTRb_XSP2: Attagene TRANS-FACTORIAL Multi-Species (XSP1) HepG2 Assay for zebrafish Thyroid Hormone Receptor beta (TRb) (AID 2283836)
zebrafish Thyroid Hormone Receptor beta (TRb), thrb (gene 30607), sequence (Q9PVE4 whole entry, looked up, the tested form may be a part): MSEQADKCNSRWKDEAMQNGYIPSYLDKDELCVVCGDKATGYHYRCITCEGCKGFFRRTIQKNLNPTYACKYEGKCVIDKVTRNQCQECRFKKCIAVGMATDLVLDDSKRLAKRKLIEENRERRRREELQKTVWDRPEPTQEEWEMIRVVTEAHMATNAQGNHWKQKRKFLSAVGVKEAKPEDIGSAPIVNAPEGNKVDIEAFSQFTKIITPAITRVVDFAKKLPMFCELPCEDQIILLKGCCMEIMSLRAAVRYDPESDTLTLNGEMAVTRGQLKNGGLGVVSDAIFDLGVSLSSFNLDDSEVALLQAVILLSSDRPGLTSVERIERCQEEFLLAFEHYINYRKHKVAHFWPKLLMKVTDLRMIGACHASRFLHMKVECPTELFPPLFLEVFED
In short: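 HepG2 cells transiently transfected with multiplexed GAL4-UAS reporter units expressing chimeric NR-Gal4 proteins; read 24 h after dosing. Reporter mRNA quantified by RT-PCR, 6-FAM labelling, HpaI digest and capillary electrophoresis; gain of signal fitted relative to DMSO.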

[6] = molecular target: human Thyroid hormone Receptor beta (TRb), THRB (gene 7068) (UniProt P10828); test: ATG_hTRb_XSP2: Attagene TRANS-FACTORIAL Multi-Species (XSP2) HepG2 Assay for human Thyroid hormone Receptor beta (TRb) (AID 2283840);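 also: actives raise reporter mRNA so potency reflects agonist-like gain of signal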
human Thyroid hormone Receptor beta (TRb), THRB (gene 7068), sequence (P10828 whole entry, looked up): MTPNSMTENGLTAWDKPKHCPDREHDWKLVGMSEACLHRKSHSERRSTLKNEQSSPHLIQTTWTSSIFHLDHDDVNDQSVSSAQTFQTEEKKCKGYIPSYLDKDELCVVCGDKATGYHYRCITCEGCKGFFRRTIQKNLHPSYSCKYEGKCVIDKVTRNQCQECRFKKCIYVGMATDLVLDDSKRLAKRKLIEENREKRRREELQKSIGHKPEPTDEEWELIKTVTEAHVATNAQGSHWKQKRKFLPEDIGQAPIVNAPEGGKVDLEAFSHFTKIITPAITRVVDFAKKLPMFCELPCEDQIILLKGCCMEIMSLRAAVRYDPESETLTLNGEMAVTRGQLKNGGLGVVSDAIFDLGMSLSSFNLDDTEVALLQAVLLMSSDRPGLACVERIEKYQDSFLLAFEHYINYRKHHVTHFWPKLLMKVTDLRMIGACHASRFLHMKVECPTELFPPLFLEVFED
In short: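 Gain-of-signal reporter transcription, referenced to DMSO, was measured in transiently transfected HepG2 after 24 h exposure; labeled RT-PCR products were resolved by capillary electrophoresis. Assay medium included 3 nM 6-alpha-fluorotestosterone and 1.5 nM norgestrel.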

[7] = tested on: Sodium/Iodide Symporter (NIS), SLC5A5 (gene 6528); test: CPHEA_Stoker_NIS_Inhibition_RAIU: CPHEA's Radioactive Iodide Uptake (RAIU) Assay for Sodium/Iodide Symporter (NIS) Inhibition, Stoker and Laws Labs (AID 2283841)
In short: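 HEK293T cells stably expressing human NIS (hNIS-HEK293T-EPA) were exposed to test chemicals at 0.001–100uM (0.5% final DMSO) with 125I at a final 329pM in HBSS/10mM HEPES pH 7.4. After 2 hours at room temperature and ice-cold washes, intracellular 125I was counted as CPM and normalized to DMSO wells.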

[8] = CPHEA_Stoker_NIS_Cytotoxicity: Cytotoxicity Assessment for CPHEA's Radioactive Iodide Uptake (RAIU) Assay for Sodium/Iodide Symporter (NIS) Inhibition, Stoker and Laws Labs (AID 2283897);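 as to AC50: active means loss of ATP signal versus DMSO meaning cytotoxicity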
In short: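 hNIS-HEK293T-EPA human kidney cells were exposed for 2 hours at room temperature to test chemicals (0.001–100uM, 0.5% final DMSO) in HEPES-buffered HBSS, pH 7.4. Viability was read as ATP content by luciferase bioluminescence, loss of signal versus DMSO.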

[9] = molecular target: human Thyroid hormone Receptor alpha (TRa), THRA (gene 7067) (UniProt P10827); test: ATG_hTRa_XSP2: Attagene TRANS-FACTORIAL Multi-Species (XSP2) HepG2 Assay for human Thyroid hormone Receptor alpha (TRa) (AID 2283838)
human Thyroid hormone Receptor alpha (TRa), THRA (gene 7067), sequence (P10827 whole entry, looked up, the tested form may be a part): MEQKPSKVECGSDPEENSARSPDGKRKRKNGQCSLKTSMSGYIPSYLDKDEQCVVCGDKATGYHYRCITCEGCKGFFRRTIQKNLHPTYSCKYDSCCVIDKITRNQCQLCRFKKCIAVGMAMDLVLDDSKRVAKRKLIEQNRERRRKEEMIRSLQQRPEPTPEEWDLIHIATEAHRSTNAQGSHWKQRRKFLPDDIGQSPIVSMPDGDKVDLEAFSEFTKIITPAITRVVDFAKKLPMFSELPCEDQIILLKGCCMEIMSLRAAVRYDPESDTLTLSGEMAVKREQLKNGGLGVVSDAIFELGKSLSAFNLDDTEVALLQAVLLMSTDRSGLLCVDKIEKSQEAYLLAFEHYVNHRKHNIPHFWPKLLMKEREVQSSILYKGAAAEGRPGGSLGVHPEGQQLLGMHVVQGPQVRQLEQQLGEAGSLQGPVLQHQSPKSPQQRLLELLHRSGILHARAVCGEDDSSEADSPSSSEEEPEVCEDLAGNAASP
In short: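 HepG2 cells transiently transfected with multiplexed GAL4-UAS reporter units and exogenous NR-GAL4 chimeras; 24 h chemical exposure with 3 nM 6-alpha-fluorotestosterone and 1.5 nM norgestrel present. Reporter mRNA measured by RT-PCR, FAM labelling, HpaI digestion, capillary electrophoresis; gain-of-signal versus DMSO.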

[10] = molecular target: frog Thyroid hormone Receptor alpha (TRa), thra-a (gene 397942) (UniProt P15204); test: ATG_frTRa_XSP2: Attagene TRANS-FACTORIAL Multi-Species (XSP2) HepG2 Assay for frog Thyroid hormone Receptor alpha (TRa) (AID 2283839);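 as to AC50: AC50 reflects induction of frog TRa-driven reporter mRNA above DMSO baseline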
frog Thyroid hormone Receptor alpha (TRa), thra-a (gene 397942), sequence (P15204 whole entry, looked up, the tested form may be a part): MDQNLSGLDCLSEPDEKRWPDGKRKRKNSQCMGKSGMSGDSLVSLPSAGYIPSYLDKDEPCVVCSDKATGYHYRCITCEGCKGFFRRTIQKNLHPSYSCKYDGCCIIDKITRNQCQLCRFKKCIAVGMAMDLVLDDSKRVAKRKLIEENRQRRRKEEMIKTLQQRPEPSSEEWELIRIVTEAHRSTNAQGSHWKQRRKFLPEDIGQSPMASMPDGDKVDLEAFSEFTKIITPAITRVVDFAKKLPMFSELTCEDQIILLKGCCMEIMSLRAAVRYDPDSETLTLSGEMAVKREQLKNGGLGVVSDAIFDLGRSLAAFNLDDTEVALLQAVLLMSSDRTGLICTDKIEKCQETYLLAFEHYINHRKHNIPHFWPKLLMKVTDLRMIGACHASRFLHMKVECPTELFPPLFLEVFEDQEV
In short: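 Chimeric frog TRα-GAL4 activity in human liver cells measures reporter transcript induction 24 h post-dose. Detection uses RT-PCR, HpaI-digested labelled products and fluorescence capillary electrophoresis; DMSO serves as negative control.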

Measured: AC50

CO/C=C(/C(=O)OC)c1ccccc1Oc1cc(Oc2ccccc2C#N)ncn1
not listed: [8] | [9] | [10]
inactive: all other assays above

CCOC(=O)CC(SP(=S)(OC)OC)C(=O)OCC (stereo unspecified)
inactive: [7] | [8]

Cc1c(F)c(F)c(COC(=O)C2C(/C=C(\Cl)C(F)(F)F)C2(C)C)c(F)c1F (stereo unspecified)
inactive: [7] | [8]

CCON=C(CC)C1=C(O)CC(c2c(C)cc(C)cc2C)CC1=O (stereo unspecified)
inactive: [7] | [8]

CC1COC(Cn2cncn2)(c2ccc(Oc3ccc(Cl)cc3)cc2Cl)O1 (stereo unspecified)
active: [7] 11.5 µM | [8] 29 µM

CCCN(CCC)c1c([N+](=O)[O-])cc(S(N)(=O)=O)cc1[N+](=O)[O-]
active: [1] 51.1 µM
not listed: [3] | [9] | [10]
inactive: all other assays above

COC(=O)C(C)Oc1ccc(Oc2ccc(Cl)cc2Cl)cc1 (stereo unspecified)
inactive: [7] | [8]

CCc1nn(C)c(C(=O)NCc2ccc(C(C)(C)C)cc2)c1Cl
active: [7] 2.5 µM | [8] 9.92 µM

COC(=O)N(OC)c1ccccc1COc1ccn(-c2ccc(Cl)cc2)n1
active: [9] 2.63 µM
inactive: all other assays above

CCCCNC(=O)OCC#CI
active: [3] 25.5 µM | [10] 100 µM | [7] 9.77 µM
not listed: [5] | [6]
inactive: all other assays above

COc1nc(NC(C)C)nc(NC(C)C)n1
inactive: [7] | [8]

CS/C(C)=N/OC(=O)N(C)SN(C)C(=O)O/N=C(\C)SC
inactive: [7] | [8]

C#CCOS(=O)OC1CCCCC1Oc1ccc(C(C)(C)C)cc1 (stereo unspecified)
active: [1] 163 µM
not listed: [3] | [9]
inactive: all other assays above
